Assay outcomes deposited in PubChem BioAssay by National Center for Advancing Translational Sciences (NCATS).
This is a sample that favours compounds with a hit; in the whole collection about 9.3% have one here.
HCV inh: blocks hepatitis C virus. Huh7.5.1 HCVcc-Cre infection, luciferase reporter, 44 h. Potency, µM (top dose mostly 41.8 µM), hits mostly inhibitors. actives 3.4% (n = 340,000)
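Antiviral activity was scored by luciferase reporter output from cells infected with HCVcc-Cre (~0.5 moi) in presence of compound, 44 h infection period, cells seeded 1,000/well 4 h prior.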
FMDV antiviral: blocks foot and mouth disease virus | FMDV antiviral cell-based qHTS | Potency, µM (top dose mostly 57.9 µM), hits mostly inhibitors | actives 1.2% (n = 410,000); calls by dose curve; tested in HEK293T cells; also: read-out not given here; nearly all actives have a fitted effect of over 45% in size
Vaccinia Venus: vaccinia inhibition (Venus reporter). actives 0.46% (n = 330,000). Potency, µM (doses to about 36.5 µM), usual class: inhibitors. AID 720580. Vaccinia virus Venus reporter expression, fluorescence; calls by dose curve; tested in A549 cells; also: nearly all actives have a fitted effect of over 30% in size
HCMV inh: human cytomegalovirus inhibition. AID 1259415. HFF cells, HCMV-luciferase reporter, 72 h; stronger effect = lower value. actives 4.5% (n = 410,000). activity change, negative = inhibition, % at 57.5 µM; in the data active = activity change below about -60%; inconclusive = no clear call, values can overlap the other calls; inactive = above about -39%
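Compounds were evaluated in HFFs infected with an HCMV luciferase reporter virus (MOI 1 PFU/cell). Luciferase in lysates collected 72 h post infection served as the replication measure.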
Sm TGR block: S. mansoni TGR enzyme inhibition; Q962Y6; purified TGR, DTNB reduction, TNB absorbance 405 nm; Potency, µM (series often up to 114 µM), usual class: inhibitors; actives 3% (n = 360,000); AID 485364; also: nearly all actives have a fitted effect of over 60% in size
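First, TGR (20 nM dispensed) and NADPH were mixed with compound. Second, a 15 min room-temperature incubation followed. Third, further NADPH and then DTNB were added to start the reaction. Finally, TNB absorbance was monitored kinetically.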
Vaccinia mCherry: vaccinia inhibition (mCherry reporter). Vaccinia virus mCherry reporter infection, fluorescence. Potency, µM (highest dose often 36.5 µM), actives largely listed as inhibitors. actives 0.63% (n = 310,000); calls by dose curve; tested in A549 cells; also: nearly all actives have a fitted effect of over 35% in size
Each line names hits and unclear results; the compound was inactive in the other large screens. Unless noted, calls follow the shape of the dose curve; as a rule, active = well fitted curve in the direction sought with a large enough effect; inconclusive = small, poorly fitted or top-dose-only effect, or another doubt; inactive = no such curve, though single readings can be large; an effect the other way counts as inactive or inconclusive.

CSc1ccc(/C=C/C(=O)c2c(O)cc(C)oc2=O)cc1	HCMV inh -80.1
CCN(C)C(=O)C1=COC2=NC(=O)N(Cc3cccc(Cl)c3)CCN12	none (no result: HCV inh, FMDV antiviral, Vaccinia Venus, Sm TGR block, Vaccinia mCherry)
Cc1ccc(N2C(=O)NC(=O)/C(=C\c3cc(C)n(-c4cc(C(=O)O)cc(C(=O)O)c4)c3C)C2=O)cc1	Sm TGR block 7.9µM
C=CCNC(=S)NNC(=O)COc1ccc2cc(Br)ccc2c1	none (no result: Sm TGR block)
CC1CCCN(c2sc(S(C)(=O)=O)nc2S(=O)(=O)c2ccc(Cl)cc2)C1 (configuration not stated)	none
O=C(CC1Nc2cccc3cccc(c23)NC1=O)Nc1ccccc1 (configuration not stated)	none
CN1CCN(S(=O)(=O)c2cccs2)CC1	none
Cc1ccc2c(c1)=C/C(=C\c1c(O)[nH]c(=S)[nH]c1=O)C(=O)N=2	Sm TGR block 13µM (no result: FMDV antiviral, Vaccinia Venus, HCMV inh, Vaccinia mCherry)
COc1ccccc1NC(=O)Cn1nnc(-c2ccccc2NS(=O)(=O)c2ccccc2)n1	HCV inh inconclusive, FMDV antiviral inconclusive, HCMV inh -67, Vaccinia mCherry inconclusive
Cc1ccc(C)c(OCCCC(=O)Nc2nccs2)c1	HCV inh 12.6µM
Brc1ccc(Nc2c3c(nc4nncn24)CCC3)cc1	FMDV antiviral inconclusive, Sm TGR block 35.5µM, Vaccinia mCherry inconclusive (no result: HCV inh)
O=[N+]([O-])c1ccc(-c2ccc(S(=O)(=O)N3CCOCC3)cc2)cc1	none (no result: Vaccinia Venus, Vaccinia mCherry)
COc1ccc(CN(C)C(=O)Cn2cnc3c(SC)nc(N)nc32)cc1OC	HCV inh 4.5µM (no result: Sm TGR block)
Cc1ccc([N+](=O)[O-])cc1S(=O)(=O)N1CCn2cccc2C1c1ccccc1F (configuration not stated)	none (no result: HCV inh)
Cc1ccccc1NS(=O)(=O)c1ccc(S(=O)(=O)N2CCCC2)cc1	FMDV antiviral inconclusive (no result: HCV inh, Sm TGR block)
O=c1ccn([C@@H]2O[C@H](CNCc3ccccc3)[C@@H](O)[C@H]2O)c(=O)[nH]1	none (no result: HCV inh, Sm TGR block)
O=[N+]([O-])c1ccc(Oc2ccc(S(=O)(=O)N3CCOCC3)cc2)cc1	HCV inh 11µM, HCMV inh inconclusive, Vaccinia mCherry inconclusive
CCCS(=O)(=O)NC(=O)C1(C)CCCN(C(=O)c2ccc3snnc3c2)C1 (configuration not stated)	none (no result: HCV inh, Sm TGR block)
CCOc1ccc(/C=C/c2nc(C#N)c(NCc3ccccc3)o2)cc1	FMDV antiviral inconclusive, Vaccinia Venus inconclusive, HCMV inh -93, Vaccinia mCherry inconclusive (no result: HCV inh)
O=C1NC(=S)N(C2CC2)C(=O)/C1=C/c1ccc2c(c1)CCN2CCCCl	Sm TGR block inconclusive
NC(=O)c1ccc(N2CCN(S(=O)(=O)c3cccs3)CC2)c([N+](=O)[O-])c1	HCV inh 2.2µM, FMDV antiviral 20µM, HCMV inh -84 (no result: Vaccinia Venus, Sm TGR block, Vaccinia mCherry)
Cc1ccc(CNc2ccc3c(c2)OCO3)c(C)c1	Sm TGR block 39.8µM (no result: HCV inh, FMDV antiviral, Vaccinia Venus, HCMV inh, Vaccinia mCherry)
CN(CCc1ccccc1)C(=O)c1ccc(NC(=O)Cc2ccc(NC(=O)C3CCCN(C(=O)C4CCCCC4)C3)cc2)cc1 (configuration not stated)	FMDV antiviral inconclusive, HCMV inh inconclusive, Vaccinia mCherry inconclusive (no result: Sm TGR block)
CCC1CN(C(=O)N2CCC(C(=O)NCCc3ccccc3OC)CC2)c2ccccc2O1 (configuration not stated)	HCV inh inconclusive, HCMV inh active
CCc1ccc(NC(=O)[C@H](C)NC(=O)C2CCN(C(=O)[C@@H](NC(=O)OC(C)(C)C)C(C)C)CC2)cc1	HCMV inh -70.7 (no result: Vaccinia Venus, Vaccinia mCherry)
COc1cccc(NC(=O)COc2ncnc3sc(C)c(C)c23)c1	none (no result: Vaccinia mCherry)
O=C(NC(=S)Nc1cccc([N+](=O)[O-])c1)C1CCCCC1	none
O=C(c1ccco1)N1CCN(c2ncnc3scc(-c4cccs4)c23)CC1	HCV inh inconclusive, FMDV antiviral 22µM, HCMV inh inconclusive (no result: Vaccinia Venus, Vaccinia mCherry)
CC(=O)c1c(C)[nH]c(C(=O)CN2CCN(S(=O)(=O)c3ccc(C(C)C)cc3)CC2)c1C	HCV inh inconclusive, FMDV antiviral inconclusive, Sm TGR block inconclusive (no result: Vaccinia Venus, Vaccinia mCherry)
Cc1c(C(=O)Nc2ccncc2)sc2nc(-c3ccc(F)cc3)cn12	HCV inh 10µM, Vaccinia Venus inconclusive, HCMV inh inconclusive
CCn1c(CCNC(=O)c2cccs2)nnc1SCC(=O)Nc1nc(-c2ccccc2)cs1	FMDV antiviral 20µM (no result: Vaccinia Venus, Vaccinia mCherry)
CN(C)CCCNS(=O)(=O)c1ccc(N2CCN(Cc3ccc4c(c3)OCO4)CC2)c([N+](=O)[O-])c1	HCV inh 5.6µM, Vaccinia mCherry inconclusive
COC(=O)c1ccc(NC(=O)CC2Nc3cc(C)c(C)cc3NC2=O)cc1 (configuration not stated)	FMDV antiviral inconclusive, HCMV inh -98.6 (no result: HCV inh)
Nc1ccn(C2OC(CCl)C(O)C2O)c(=O)n1 (configuration not stated)	Vaccinia Venus inconclusive, HCMV inh -61, Vaccinia mCherry inconclusive (no result: HCV inh, Sm TGR block)
COc1ccc(CCCc2nnc(SCC(=O)N/N=C\c3ccc(O)c(OC)c3)o2)cc1C	HCV inh inconclusive, FMDV antiviral 22µM (no result: Vaccinia mCherry)
COc1ccc(NCc2cccnc2)cc1	HCMV inh -86, Vaccinia mCherry inconclusive
NC(=O)CC(NC(=O)Cc1ccc(Br)cc1)c1ccc(NCc2ccc(F)c(F)c2)c([N+](=O)[O-])c1 (configuration not stated)	HCV inh inconclusive, Vaccinia Venus inconclusive, HCMV inh inconclusive, Vaccinia mCherry 18µM
CN1CCN(c2ccc(C(=O)c3ccc(Br)cc3)cc2[N+](=O)[O-])CC1	HCV inh 10µM, FMDV antiviral inconclusive, HCMV inh -68
c1ccc(C[n+]2ccc3ccccc3c2)cc1	HCV inh inconclusive (no result: Sm TGR block)
Cc1ccc(S(=O)(=O)c2nc(S(C)(=O)=O)sc2N2CCCCCC2)cc1	HCMV inh inconclusive
O=C(/C=C/[C@H]1O[C@@H](n2cnc3c(NC(=O)c4ccccc4)ncnc32)[C@H](O)[C@@H]1O)N[C@@H](CO)Cc1c[nH]c2ccccc12	none (no result: HCV inh, Sm TGR block)
O=C(NC1CCN(Cc2ccccc2)CC1)c1ccccc1OCc1ccccc1Cl	HCV inh inconclusive, HCMV inh -63
O=[N+]([O-])c1ccc(N2CCCC2)cc1N1CCCC1	HCV inh 2.5µM (no result: Vaccinia Venus, Vaccinia mCherry)
COc1ccc(-c2csc3nc(C)n(-n4cccc4)c(=O)c23)cc1	HCV inh inconclusive, HCMV inh -61.6 (no result: Vaccinia mCherry)
CCOC(=O)C1=C(C)N=c2s/c(=C/c3ccccc3)c(=O)n2C1c1ccc(OC)c(OC)c1 (configuration not stated)	FMDV antiviral inconclusive (no result: Vaccinia mCherry)
O=C(OCc1nc2ccsc2c(=O)[nH]1)c1cc(Br)c(Br)s1	none
COc1ccc(CCNC(=O)c2ccc([N+](=O)[O-])cc2Cl)cc1OC	none (no result: Sm TGR block)
COc1ccc(Cn2c(SCC(=O)N(C)Cc3ccccc3)nc3ccccc32)cc1	none (no result: HCV inh)
COc1cc(CN(C(=O)COc2ccc(Cl)c(C)c2)c2ccccn2)cc(OC)c1OC	none (no result: HCV inh)
Cn1c(=O)c([N+](=O)[O-])c(N2CCSCC2)c2ccccc21	HCV inh inconclusive, FMDV antiviral inconclusive, HCMV inh inconclusive, Vaccinia mCherry inconclusive
